# Data taken from PubChem BioAssay AID1159580 (chemical genetic matrix, 2015).
# Among all 5,500 compounds or so, about 2,000 (36%) were called active. Not shown: some 18% with an inconclusive outcome. Some of the results follow. A number with no mark means an inactive call. Cut-off read from the data, not from the text of the source: active = normalized growth mostly below about 0.91 (no sharp cut-off); inconclusive = no clear call, values can overlap the other calls; inactive = mostly above about 0.92.
# Experiment: chemical genetic growth profiling, strain panel (AID 1159580);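 note: tested at 20 µM; growth read once vehicle control cultures reached saturation at 30 °C; 1 = growth at the plate median or of vehicle wells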
# Settings: S. cerevisiae deletion strains, growth OD
# [1] = locus YAL013W, strain DEP1, stronger effect = lower value
# [2] = locus YAL040C, strain CLN3, stronger effect = lower value
# [3] = locus YCL061C, strain MRC1 (second series), stronger effect = lower value
# [4] = locus YDR150W, strain NUM1, stronger effect = lower value
# [5] = locus YDR363W, strain ESC2, stronger effect = lower value
# [6] = locus YER002W, strain NOP16, stronger effect = lower value
# [7] = locus YGR229C, strain SMI1, stronger effect = lower value
# [8] = locus YMR307W, strain GAS1, stronger effect = lower value
# [9] = locus YNL128W, strain TEP1, stronger effect = lower value
# [10] = locus YNL175C, strain NOP13, stronger effect = lower value
# [11] = locus YNL197C, strain WHI3, stronger effect = lower value
# [12] = locus YNL224C, strain SQS1, stronger effect = lower value
# [13] = locus YOR083W, strain WHI5 (second series), stronger effect = lower value
# [14] = locus YPL055C, strain LGE1, stronger effect = lower value
# [15] = locus YPL241C, strain CIN2, stronger effect = lower value
# [16] = locus YGR078C, strain PAC10, stronger effect = lower value
# [17] = locus YJR075W, strain HOC1, stronger effect = lower value
# [18] = locus YMR263W, strain SAP30, stronger effect = lower value
smiles,measurement,setting,value
Oc1cc2c(cc1O)C(c1ccccc1)CNCC2 (stereo not drawn),normalized growth,[1],0.977
same,normalized growth,"locus YAL021C, strain ccr4, stronger effect = lower value",0.972
same,normalized growth,"locus YAL026C, strain drs2, stronger effect = lower value",0.988
same,normalized growth,"locus YAL030W, strain snc1, stronger effect = lower value",1.01
same,normalized growth,[2],1.03
same,normalized growth,"locus YBL061C, strain skt5, stronger effect = lower value",0.996
same,normalized growth,"locus YBR009C, strain hhf1, stronger effect = lower value",1.05
same,normalized growth,"locus YBR023C, strain chs3, stronger effect = lower value",0.998
same,normalized growth,"locus YBR171W, strain sec66, stronger effect = lower value",0.912
same,normalized growth,"locus YBR231C, strain swc5, stronger effect = lower value",1.01
same,normalized growth,"locus YBR279W, strain paf1, stronger effect = lower value",0.988
same,normalized growth,"locus YCL011C, strain gbp2, stronger effect = lower value",0.984
same,normalized growth,"locus YCL016C, strain dcc1, stronger effect = lower value",1
same,normalized growth,[3],0.982
same,normalized growth,"locus YCL061C, strain MRC1, stronger effect = lower value",0.992
same,normalized growth,"locus YCL069W, strain vba3, stronger effect = lower value",1
same,normalized growth,"locus YCR088W, strain abp1, stronger effect = lower value",0.999
same,normalized growth,"locus YDL005C, strain med2, stronger effect = lower value",1
same,normalized growth,"locus YDL040C, strain nat1, stronger effect = lower value",1.01
same,normalized growth,"locus YDR001C, strain nth1, stronger effect = lower value",0.994
same,normalized growth,"locus YDR069C, strain doa4, stronger effect = lower value",0.974
same,normalized growth,"locus YDR137W, strain rgp1, stronger effect = lower value",0.967
same,normalized growth,[4],0.963
same,normalized growth,"locus YDR159W, strain sac3, stronger effect = lower value",1.01
same,normalized growth,"locus YDR195W, strain ref2",1.07
same,normalized growth,"locus YDR297W, strain sur2, stronger effect = lower value",0.996
same,normalized growth,"locus YDR334W, strain swr1, stronger effect = lower value",0.963
same,normalized growth,"locus YDR335W, strain msn5, stronger effect = lower value",0.979
same,normalized growth,[5],0.983
same,normalized growth,"locus YDR392W, strain spt3, stronger effect = lower value",0.845
same,normalized growth,"locus YEL003W, strain gim4, stronger effect = lower value",0.976
same,normalized growth,"locus YEL037C, strain rad23, stronger effect = lower value",1
same,normalized growth,"locus YEL061C, strain CIN8 (second series), stronger effect = lower value",0.99
same,normalized growth,[6],1
same,normalized growth,"locus YER015W, strain faa2, stronger effect = lower value",1.02
same,normalized growth,"locus YER016W, strain bim1, stronger effect = lower value",1.01
same,normalized growth,"locus YER111C, strain swi4, stronger effect = lower value",0.993
same,normalized growth,"locus YER155C, strain BEM2 (second series), stronger effect = lower value",1.01
same,normalized growth,"locus YFR010W, strain ubp6, stronger effect = lower value",0.95
same,normalized growth,"locus YGL167C, strain pmr1, stronger effect = lower value",0.994
same,normalized growth,"locus YGL173C, strain kem1, stronger effect = lower value",1
same,normalized growth,"locus YGL227W, strain vid30, stronger effect = lower value",1.01
same,normalized growth,"locus YGL240W, strain doc1, stronger effect = lower value",1.05
same,normalized growth,"locus YGL253W, strain hxk2, stronger effect = lower value",0.991
same,normalized growth,[7],0.958
same,normalized growth,"locus YHR013C, strain ard1, stronger effect = lower value",0.96
same,normalized growth,"locus YHR027C, strain rpn1, stronger effect = lower value",0.989
same,normalized growth,"locus YHR030C, strain SLT2, stronger effect = lower value",0.986
same,normalized growth,"locus YHR079C, strain IRE1, stronger effect = lower value",0.989
same,normalized growth,"locus YHR142W, strain chs7, stronger effect = lower value",0.916
same,normalized growth,"locus YJL092W, strain hpr5, stronger effect = lower value",0.974
same,normalized growth,"locus YJL095W, strain BCK1 (second series), stronger effect = lower value",1.01
same,normalized growth,"locus YJL095W, strain BCK1, stronger effect = lower value",0.98
same,normalized growth,"locus YJL115W, strain asf1, stronger effect = lower value",0.991
same,normalized growth,"locus YJL129C, strain trk1, stronger effect = lower value",0.921
same,normalized growth,"locus YJL154C, strain vps35, stronger effect = lower value",1
same,normalized growth,"locus YJL164C, strain tpk1, stronger effect = lower value",0.967
same,normalized growth,"locus YJL166W, strain qcr8, stronger effect = lower value",0.995
same,normalized growth,"locus YJL187C, strain SWE1, stronger effect = lower value",1
same,normalized growth,"locus YJR066W, strain TOR1, stronger effect = lower value",0.943
same,normalized growth,"locus YKL160W, strain elf1, stronger effect = lower value",0.942
same,normalized growth,"locus YKR026C, strain gcn3, stronger effect = lower value",0.995
same,normalized growth,"locus YKR091W, strain srl3, stronger effect = lower value",1
same,normalized growth,"locus YLL001W, strain dnm1, stronger effect = lower value",0.989
same,normalized growth,"locus YLL026W, stronger effect = lower value",1
same,normalized growth,"locus YLL041C, strain sdh2, stronger effect = lower value",0.989
same,normalized growth,"locus YLR027C, strain aat2, stronger effect = lower value",0.977
same,normalized growth,"locus YLR113W, strain HOG1, stronger effect = lower value",0.979
same,normalized growth,"locus YLR221C, strain rsa3, stronger effect = lower value",0.948
same,normalized growth,"locus YLR258W, strain gsy2, stronger effect = lower value",1.02
same,normalized growth,"locus YLR262C, strain YPT6 (second series), stronger effect = lower value",0.919
same,normalized growth,"locus YLR320W, strain mms22, stronger effect = lower value",0.966
same,normalized growth,"locus YLR342W, strain FKS1, stronger effect = lower value",0.994
same,normalized growth,"locus YLR357W, strain rsc2, stronger effect = lower value",1.04
same,normalized growth,"locus YLR370C, strain arc18, stronger effect = lower value",0.991
same,normalized growth,"locus YLR384C, strain iki3, stronger effect = lower value",1.01
same,normalized growth,"locus YML120C, strain ndi1, stronger effect = lower value",0.94
same,normalized growth,"locus YMR058W, strain fet3, stronger effect = lower value",0.945
same,normalized growth,"locus YMR125W, strain sto1, stronger effect = lower value",1.02
same,normalized growth,"locus YMR129W, stronger effect = lower value",0.984
same,normalized growth,"locus YMR205C, strain PFK2, stronger effect = lower value",1.06
same,normalized growth,"locus YMR231W, strain pep5, stronger effect = lower value",1.02
same,normalized growth,[8],0.992
same,normalized growth,"locus YNL071W, strain lat1, stronger effect = lower value",0.964
same,normalized growth,[9],0.981
same,normalized growth,[10],1.04
same,normalized growth,"locus YNL183C, strain NPR1, stronger effect = lower value",0.952
same,normalized growth,[11],1.03
same,normalized growth,"locus YNL209W, strain ssb2, stronger effect = lower value",0.997
same,normalized growth,[12],0.993
same,normalized growth,"locus YNL248C, strain rpa49, stronger effect = lower value",0.93
same,normalized growth,"locus YNL322C, strain KRE1 (second series), stronger effect = lower value",0.989
same,normalized growth,"locus YNR049C, strain mso1, stronger effect = lower value",1
same,normalized growth,"locus YOR001W, strain rrp6, stronger effect = lower value",0.918
same,normalized growth,"locus YOR070C, strain gyp1, stronger effect = lower value",0.992
same,normalized growth,"locus YOR080W, strain dia2, stronger effect = lower value",1
same,normalized growth,[13],1.02
same,normalized growth,"locus YOR083W, strain WHI5, stronger effect = lower value",0.922
same,normalized growth,"locus YOR106W, strain vam3, stronger effect = lower value",0.919
same,normalized growth,"locus YOR231W, strain MKK1, stronger effect = lower value",0.941
same,normalized growth,"locus YOR265W, strain rbl2, stronger effect = lower value",0.997
same,normalized growth,"locus YOR270C, strain vph1, stronger effect = lower value",0.967
same,normalized growth,"locus YOR290C, strain snf2, stronger effect = lower value",0.92
same,normalized growth,"locus YPL051W, strain arl3, stronger effect = lower value",0.938
same,normalized growth,[14],0.948
same,normalized growth,"locus YPL078C, strain atp4, stronger effect = lower value",0.945
same,normalized growth,"locus YPL106C, strain sse1, stronger effect = lower value",0.972
same,normalized growth,"locus YPL240C, strain hsp82, stronger effect = lower value",0.983
same,normalized growth,[15],0.997
same,normalized growth,"locus YPL256C, strain CLN2, stronger effect = lower value",0.984
NC1CCc2cc(O)c(O)cc2C1 (stereo not drawn),normalized growth,[1],0.978
same,normalized growth,[2],1.01
same,normalized growth,[3],1.01
same,normalized growth,[4],1.01
same,normalized growth,[5],0.979
same,normalized growth,[6],1.02
same,normalized growth,[16],1.04
same,normalized growth,[17],0.985
same,normalized growth,[18],0.997
same,normalized growth,[9],1.01
same,normalized growth,[10],1.02
same,normalized growth,[11],1.01
same,normalized growth,[12],1.01
same,normalized growth,[13],1.08
same,normalized growth,[14],0.976
Oc1cc2c(cc1O)[C@H]1c3ccccc3CN[C@@H]1CC2,normalized growth,[1],0.9 (active)
same,normalized growth,[2],1.01
same,normalized growth,[3],0.845 (active)
same,normalized growth,[4],0.848 (active)
same,normalized growth,[5],0.985
same,normalized growth,[6],1.03
same,normalized growth,[16],1
same,normalized growth,[7],0.685 (active)
same,normalized growth,[17],0.843 (active)
same,normalized growth,[18],1
same,normalized growth,[8],0.871 (active)
same,normalized growth,[9],1.01
same,normalized growth,[10],1.03
same,normalized growth,[11],1.02
same,normalized growth,[12],1.02
same,normalized growth,[13],1.01
same,normalized growth,[14],0.864 (active)
same,normalized growth,[15],0.925 (active)
